Source: PubChem BioAssay (NCI)
The panel holds about 83,000 compounds, 20% with a hit somewhere; the sample as a whole holds those more often.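 Note: values are percent growth. 100 is the growth of untreated cells, values between 100 and 0 indicate rising inhibition; between -100 and 0 indicates cell death.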 Values without a mark were called inactive. The source made the active and inactive calls.

Tested on: SN12C renal
Test: NCI-60 one-dose screen, 48 h (100 = growth as untreated, 0 = no growth, -100 = all killed)
Settings: 10 µM unless noted
Protocol: Growth inhibition of the SN12C human tumor cell line is measured as a screen for anti-cancer activity. Cells are grown in 96 well plates and exposed to the test compound for 48 hours. Compounds are tested at a single concentration, which is 10^-5 M for most compounds. The reported endpoint is percent growth (GI% or GIPRCNT), where numbers from 0 - 100% represent growth inhibition, and numbers from -100% - 0 represent cell death. For example, a value of 40 represents 60% growth inhibition. A value of 0 means no net growth occurred over the course of the experiment. A value of -40 indicates 40% of cells at the beginning of the experiment died by the end of the experiment. A value of -100 means all cells are dead at the end of the experiment.
NCI-60 Human Tumor Cell Lines Screen was performed using the standard one-dose NCI protocol, which is described in more detail at https://dtp.cancer.gov/discovery_development/nci-60/default.htm.
Compounds with GIPRCNT values below 10 were considered active. Activity score was based on GIPRCNT using the following formula: […]
Score is 0 for GIPRCNT values of 100 or above, 50 for GIPRCNT values of 0, and 100 for GIPRCNT values of -100.

| Compound | growth |
| --- | --- |
| COc1ccc(CN2C(=O)/C(=C\C(=O)c3ccc(OCCN4CCCCC4)cc3)c3ccccc32)cc1 | 26.3% |
| CC(C)CSc1nc(-c2ccc(F)cc2)c(C#N)c(N2CCCCC2)n1 | 105% |
| CCOc1nc(-c2ccccc2)cc2c(O)c(C(=O)N/N=C/c3ccccc3O)[nH]c(=O)c12 | 115% |
| COc1cc2c(c(OC)c1OC)C(=O)CC(c1cccc(C(=O)Nc3cccc(Br)c3)c1)O2 (stereo not given) | 71.7% |
| COc1ccc(-c2nc(SCC(C)C)nc(Nc3ccccc3)c2C#N)cc1 | 60.2% |
| COc1ccc(/C=C2\SC(=O)N(Cc3cc(=O)oc4ccc(OC)cc34)C2=O)cc1 | 90.7% |
| O=C(Nc1ccccc1)Nc1ccc(Nc2ncnc3sc4c(c23)CCCC4)cc1 | 99.3% |
| COc1cc2cc3cc4cc(OC)c(OC)cc4c(C)[n+]3cc2cc1OC (tested in a mixture with another compound) | 85.7% |
| CC(=O)c1cc(Nc2cc(C)nc(N)n2)cc(C(C)=O)c1 | 94.1% |
| CCCNC(=O)Oc1ccc(/C(=C(/CC)Cc2ccccc2)c2ccc(OCCN(CC)CC)cc2)cc1 | 78.6% |
| O=C1c2cc([N+](=O)[O-])ccc2-c2cc(Cl)c(NC(=O)C(F)(F)F)cc21 | 112% |
| Cc1ccc(S(=O)(=O)Nc2cccc(Cn3c(=O)[nH]c4ccc(Oc5ncccn5)cc4c3=O)c2)cc1 | 86.5% |
| COC(=O)C(C)[C@H]1CC[C@@H]2[C@]1(C)CC=C1[C@]23C=C[C@]2(C[C@@H](OC(C)=O)CC[C@]12C)C(C(=O)OC)C3C(=O)OC (stereo not given in full) | 100% |
| CCOC(=O)c1c(C)oc2ncnc(Nc3ccc(C(=O)NCCc4ccccc4)cc3)c12 | 99.4% |
| CC(=O)OCC(=O)[C@@]1(O)[C@H](C)C[C@H]2[C@@H]3C=C(C)C4=Cc5c(cnn5-c5ccc(F)cc5)C[C@]4(C)[C@H]3[C@@H](O)C[C@@]21C | 40.5% |
| COc1ccc(/C=N/c2cc(C(C)(C)C)nn2-c2ccccc2)cc1 | 102% |
| Cc1ccc(C(C)C)c(OCc2ccc(C(=O)N/N=C/c3cccc(O)c3O)cc2)c1 | 35% |
| COc1ccc(-c2nc(SCC(C)C)nc(Nc3ccc([N+](=O)[O-])cc3)c2C#N)cc1 | 72% |
| C=CC1CN2CCC1CC2C(O)c1ccnc2ccc(OC)cc12 (stereo not given) | 98.7% |
| CCOP1(=O)CC(C)=C(Cl)C(P(=O)(O)O)C1 (stereo not given) | 99.3% |

| Compound | growth |
| --- | --- |
| O=C1C(Br)=CC2C1C1C3CCC3C2(Br)C12OCCO2 (stereo not given) | 41.8% |
| NNC(=O)CNc1ccc2ccccc2c1 | 104% |
| COc1ccc2c(c1)/C(=C/c1c(-c3cc(OC)c(OC)c(OC)c3)nc3sccn13)C(=O)N2 | 105% |
| CCCCCCCCCCN1CC2CCCCC2C1 (stereo not given) | 75.7% |
| COc1ccc(-c2cc(C#N)c(NNC(C)=O)[nH]2)cc1 | 113% |
| Cc1ccc(S(=O)(=O)NC(CCC(=O)Nc2ccccc2)C(=O)Nc2ccccc2)cc1 (stereo not given) | 3.91% (active) |
| Br/C(=N\Nc1nn[nH]n1)c1ccccc1 | 98.7% |
| CCCCCCN(CCCCCC)CCC(=O)Nc1ccc(S(=O)(=O)c2ccc(NC(=O)CCN(CCCCCC)CCCCCC)cc2)cc1 | 81.4% |
| N#Cc1c2ncccc2c2nnc3cc(Cl)c(Cl)cc3n12 | 110% |
| CCC(C)C1NC(=O)C(CC(C)C)NC(=O)C(C)NC(=O)C(C(C)C)NC(=O)C(CCCCN)NC(=O)C(CC(C)C)NC(=O)C(C(C)C)NC(=O)[C@H](C)NC(=O)C(C(C)CC)NC(=O)C(CCCN=C(N)N)NC(=O)C(CCCCN)NC(=O)C(CCCN=C(N)N)NC(=O)C(CCCCN)NC(=O)C([C@H](C)CC)NC(=O)C(CCCCN)NC1=O (stereo not given in full) | 10.9% |
| COC(c1ccccc1)C(Br)C(=O)c1ccccc1 (stereo not given) | 94.3% |
| O=C(Nc1cccc2[nH]c(C(F)(F)F)nc12)c1ccc(F)cc1 | 81.8% |
| CCCCCCCCCC[N+](C)(C)N | 103% |
| c1cc[c]([Bi]([c]2ccccc2)[c]2ccccc2)cc1 | 97.1% |
| COC(=O)c1cc(O)c2cc3c(cc2c1-c1cc(OC)c(OC)c(OC)c1)OCO3 | 34.1% |
| CC(C)(C)C(=O)OCOP(=O)(OCOC(=O)C(C)(C)C)C1CC(O)N(O)C1=O (stereo not given) | 11.6% |
| CC(O)C(N)=O (stereo not given) | 106% |
| O=C(/C=C1\C(=O)N(Cc2ccccc2)c2ccccc21)c1ccc(OCCN2CCCCC2)cc1 | 0.718% (active) |
| CC(=O)Nc1nc(C)c(C(=O)NN)s1 | 95.2% |
| COC(=O)c1ccc2[nH]c(O)c(C(=Nc3ccc(N(C)C(=O)CN4CCN(C)CC4)cc3)c3ccc(N)cc3)c2c1 | 50.4% |
